Compound activity as filed in PubChem.
Shown are actives, neighbours in structure and some others; about 1.6% of the full set was active somewhere.
KCNQ2 enhance – potentiators of rat KCNQ2 potassium channel; 0.54% of 310,000 active; AID 2239, 2010; CHO-K1 KCNQ2, FluxOR thallium flux fluorescence; hits give high values; B-score at 10 µM;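 active = fluorescence ratio B-score at least 3 SD of library B-scores, with initial fluorescence B-score within 3 of them, cut at about 5.3 in these data; same plate scores as AID 2156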;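 note: B-score of peak minus minimum over baseline fluorescence ratio after K+ and Tl+ stimulus; positive B-score means potentiation of KCNQ2 with more thallium influx and brighter signal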
KCNQ2 block – rat KCNQ2 potassium channel inhibitors, primary screen, cell-based, CHO-K1, FluxOR thallium flux, B-score | AID 2156, 2009 | 1.1% of 310,000 active | B-score at 10 µM | Potassium voltage-gated channel subfamily KQT member 2 (Rattus norvegicus), O88943 | 20 min; hits give low values;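 active = fluorescence ratio B-score at most minus 3 library SDs, with starting brightness B-score within 2 library SDs, cut at about -5.5 in these data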
Kir21 confirm – mouse Kir2.1 channel blockers, retest, confirmation, cell-based, FluxOR thallium flux, duplicate | 41% of 2,300 active | shares compounds with KCNQ2 enhance | Tl flux remaining, % of negative control (hits give low values), % at 10 µM | AID 2032, 2009 | Kir2.1-expressing cells, FluxOR thallium flux fluorescence; hits give low values;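 active = Primary-screen hit whose thallium flux fell at least 3 control SD below untreated wells in both duplicates, with normal baseline fluorescence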;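 note: 0% = blank wells without stimulus and 100% = stimulated no-compound controls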
HEK293 Tl flux – parental HEK293 activity in Kir2.1 inhibitor counter-screen | AID 2105 | parental HEK293 cells, FluxOR thallium flux fluorescence; 0% = unstimulated blank wells | 19% of 2,300 active | shares compounds with KCNQ2 enhance | FluxOR signal as % of negative control (100 = no effect), % at 10 µM;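 active = dye signal at least 3 control SD above or below untreated wells in both duplicates, raw fluorescence within 3, either direction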;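 note: percent is based on the flux ratio of peak minus minimum fluorescence over baseline F0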
CHO-K1 Tl ctr – nonspecific thallium flux increase in parental CHO-K1, confirmation, counter-screen for KCNQ2 potentiator project, cell-based, FluxOR thallium flux, duplicate; 43% of 1,200 active; activity increase over 3SD of controls, % at 10 µM; AID 2282, 2010; parental CHO-K1 cells, FluxOR thallium flux fluorescence; zero = vehicle mean+3SD, 100% = vehicle-minus-blank window; shares compounds with KCNQ2 enhance;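 active = signal rise of at least 3 SD above the untreated control mean, in both duplicate wells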;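 note: counter screen of KCNQ2 potentiator hits so any rise reflects channel-independent effects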
KCNQ1 sel pot – human KCNQ1 channel potentiation off-target, confirmation, selectivity assay for KCNQ2 potentiator project, cell-based, CHO, FluxOR thallium flux; shares compounds with KCNQ2 enhance; CHO KCNQ1 stable, FluxOR thallium flux fluorescence; beyond 3SD, as % of vehicle-control signal; activation over 3SD threshold, % at 10 µM; 28% of 1,200 active; AID 2283, 2010;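 active = fluorescence ratio rise of at least 3 SD of vehicle wells above their mean, in both replicate wells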;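 note: 0% = vehicle mean plus 3 SD and 100% = vehicle minus unstimulated blank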
KCNQ2 pot confirm – rat KCNQ2 channel potentiators, confirmation, cell-based, CHO, FluxOR thallium flux, duplicate. shares compounds with KCNQ2 enhance. AID 2287, 2010. CHO-KCNQ2 cells, FluxOR thallium flux fluorescence. 68% of 1,200 active. potentiation, less the hit threshold, % at 10 µM;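 active = fluorescence ratio rising 3 SD or more over the vehicle control mean in both replicates, plus primary screen hit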;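 note: peak minus minimum thallium fluorescence divided by baseline after K/Tl stimulus; 0% = vehicle mean plus 3 SD and 100% = vehicle minus unstimulated blank difference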
Kir21 spec – mouse Kir2.1 channel activation off-target, confirmation, selectivity assay for KCNQ2 potentiator project, cell-based, HEK293, FluxOR thallium flux; 2% of 1,200 active; HEK293 Kir2.1, FluxOR thallium flux fluorescence; shares compounds with KCNQ2 enhance; activity over 3SD threshold, % at 10 µM;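 active = fluorescence ratio rise of at least 3 SD above the vehicle-control mean, seen in both replicates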;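 note: 0% = vehicle mean plus 3 SD and 100% = vehicle minus no-stimulus blank window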
KCNQ2 W236L pot – potentiators of retigabine-insensitive KCNQ2 W236L, mechanism study for KCNQ2 potentiator project, cell-based, rat KCNQ2 W236L, CHO, automated patch clamp | automated patch clamp current | shares compounds with KCNQ2 enhance | 10% of 940 active | current increase over 3SD of negative controls (%), hits give high values, % at 25 µM;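 active = current increase at least 3 SD of the untreated controls above them in both duplicate recordings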
Target sequence (O88943 whole entry W236L, looked up): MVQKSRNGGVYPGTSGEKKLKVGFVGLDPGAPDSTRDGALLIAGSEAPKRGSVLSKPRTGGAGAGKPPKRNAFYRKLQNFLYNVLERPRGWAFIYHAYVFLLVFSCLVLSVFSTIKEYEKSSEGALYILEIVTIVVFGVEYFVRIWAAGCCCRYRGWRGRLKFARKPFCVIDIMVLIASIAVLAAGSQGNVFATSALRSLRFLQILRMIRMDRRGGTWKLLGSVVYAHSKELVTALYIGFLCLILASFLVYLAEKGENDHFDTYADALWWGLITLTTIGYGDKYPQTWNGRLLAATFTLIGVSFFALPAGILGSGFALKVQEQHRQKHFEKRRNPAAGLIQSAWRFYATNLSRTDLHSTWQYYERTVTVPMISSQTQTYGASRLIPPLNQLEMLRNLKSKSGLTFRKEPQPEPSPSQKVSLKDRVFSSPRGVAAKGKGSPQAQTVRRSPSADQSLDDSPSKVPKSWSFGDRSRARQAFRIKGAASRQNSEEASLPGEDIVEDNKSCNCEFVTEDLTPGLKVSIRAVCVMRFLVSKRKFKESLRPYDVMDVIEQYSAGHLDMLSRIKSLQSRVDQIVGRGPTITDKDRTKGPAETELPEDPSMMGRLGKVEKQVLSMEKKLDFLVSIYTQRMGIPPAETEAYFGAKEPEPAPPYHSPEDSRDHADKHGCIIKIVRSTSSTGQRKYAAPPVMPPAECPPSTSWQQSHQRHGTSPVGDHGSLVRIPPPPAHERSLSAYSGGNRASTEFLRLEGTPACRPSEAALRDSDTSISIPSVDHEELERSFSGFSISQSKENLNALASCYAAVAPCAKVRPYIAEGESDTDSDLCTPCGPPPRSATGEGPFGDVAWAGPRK
Starred values were filed as active, the others as inactive.

How did CC1CCN(CC(=O)Nc2ccc(S(=O)(=O)N3CCCCC3)cc2)CC1 do in these assays?
KCNQ2 enhance: 0.02; KCNQ2 block: inactive

How did CCOc1ccccc1N(CC(=O)Nc1ccccc1C(=O)N1CCOCC1)S(C)(=O)=O do in these assays?
KCNQ2 enhance: 0.48; KCNQ2 block: inactive

What do the screens show for `CN(CC(=O)NCCCc1ccccc1)Cc1ccc(Br)cc1`?
KCNQ2 block: inactive

How did CCOc1nc(C)cc(C)c1S(=O)(=O)c1cccc(Cl)c1 do in these assays?
KCNQ2 block: inactive; Kir21 confirm: 61%*; HEK293 Tl flux: inactive

Results for Cc1[nH]n(-c2ccccc2)c(=O)c1C(C[N+](=O)[O-])c1ccc(Br)cc1 (configuration not stated) ?
KCNQ2 block: inactive

What do the screens show for `Cc1ccc(S(=O)(=O)/N=C(/NC(=S)Nc2ccccc2)c2ccccc2)cc1`?
KCNQ2 block: inactive

How did O=[N+]([O-])c1ccc(NC(=S)NCc2ccc(F)cc2)cc1 do in these assays?
KCNQ2 enhance: 21*; KCNQ2 block: inactive; CHO-K1 Tl ctr: -7; KCNQ1 sel pot: 11*; KCNQ2 pot confirm: 42*; Kir21 spec: -51; KCNQ2 W236L pot: inactive

How did CC(C)OC(=O)c1c(NS(=O)(=O)c2ccccc2)sc2c1CCCC2 do in these assays?
KCNQ2 enhance: 2.2; KCNQ2 block: inactive; Kir21 confirm: inactive; HEK293 Tl flux: inactive

How did O=C1CN(S(=O)(=O)c2cccc(Cl)c2Cl)c2ccccc2N1 do in these assays?
KCNQ2 enhance: 1.2; KCNQ2 block: inactive; Kir21 confirm: 59%*; HEK293 Tl flux: inactive

What do the screens show for `O=C(c1ccc2c(=O)n(Cc3ccc(Cl)cc3)c(=S)[nH]c2c1)N1CCOCC1`?
KCNQ2 enhance: 2.6; KCNQ2 block: inactive

Results for c1ccc2cc(OCCOCCOc3ccc4ccccc4c3)ccc2c1 ?
KCNQ2 block: inactive

Results for O=C(OC1CCCCC1=O)c1cc(Cl)ccc1[N+](=O)[O-] (configuration not stated) ?
KCNQ2 enhance: 1.2; KCNQ2 block: inactive

How did CC(=O)Nc1nc(-c2cccc3ccccc23)cs1 do in these assays?
KCNQ2 enhance: 0.01; KCNQ2 block: inactive

Results for CC(NC(=O)CCCCCN1C(=O)c2ccccc2C1=O)c1ccc2c(c1)CCCC2 (configuration not stated) ?
KCNQ2 enhance: 4.2; KCNQ2 block: inactive

How did COc1cc(CC(=O)N(c2ccccc2)c2nc(C)cs2)cc(OC)c1OC do in these assays?
KCNQ2 enhance: 0.39; KCNQ2 block: inactive

How did Nc1nc(SCc2ccc(Cl)cc2Cl)nc2nc3c(cc12)CCCC3 do in these assays?
KCNQ2 enhance: 0.15; KCNQ2 block: inactive

What do the screens show for `Cc1ccc(S(=O)(=O)NCCSc2nnnn2-c2ccccc2)cc1`?
KCNQ2 enhance: 0.37; KCNQ2 block: inactive; Kir21 confirm: 68%*; HEK293 Tl flux: inactive

What do the screens show for `Nc1ccc(N=Nc2ccccc2O)c(N)c1`?
KCNQ2 enhance: 0.67; KCNQ2 block: inactive

Results for CC(NC(=O)C1CCN(S(=O)(=O)c2ccc(Br)s2)CC1)c1ccccc1 (configuration not stated) ?
KCNQ2 enhance: 6.8*; KCNQ2 block: inactive; Kir21 confirm: inactive; HEK293 Tl flux: inactive; CHO-K1 Tl ctr: 5.4*; KCNQ1 sel pot: -19; KCNQ2 pot confirm: 14*; Kir21 spec: -25; KCNQ2 W236L pot: inactive

How did CCn1c(SCc2cccc(C)c2)nnc1-c1ccccc1 do in these assays?
KCNQ2 block: inactive; Kir21 confirm: 57%*; HEK293 Tl flux: inactive

How did Cc1ccc(C(C)NC(=O)C23CC4CC(CC(C4)C2)C3)cc1 (configuration not stated) do in these assays?
KCNQ2 enhance: 6*; KCNQ2 block: inactive; Kir21 confirm: inactive; HEK293 Tl flux: inactive; CHO-K1 Tl ctr: -4; KCNQ1 sel pot: 65*; KCNQ2 pot confirm: 6.5*; Kir21 spec: -22; KCNQ2 W236L pot: inactive

What do the screens show for `Cc1ccc([N+](=O)[O-])cc1S(=O)(=O)NCC1COc2ccccc2O1` (configuration not stated)?
KCNQ2 block: inactive; Kir21 confirm: 73%*; HEK293 Tl flux: inactive

Results for COc1ccc(CNc2cccc(C)n2)c(O)c1 ?
KCNQ2 block: inactive

Results for O=C(Cn1c(=O)c2cccn2c2ccccc21)Nc1cc(F)ccc1F ?
KCNQ2 block: inactive

How did c1csc(C(c2nnnn2C2CCCCC2)N2CCCC3(CCCCC3)C2)c1 (configuration not stated) do in these assays?
KCNQ2 block: inactive

Results for Cc1ccc2c(C)c(C(=O)N3CCN(c4cnccn4)CC3)oc2c1C ?
KCNQ2 block: inactive

How did CC(C)(C)c1ccc(OCCC(=O)NCC(c2cccs2)N2CCOCC2)cc1 (configuration not stated) do in these assays?
KCNQ2 enhance: 7*; KCNQ2 block: inactive; CHO-K1 Tl ctr: -9; KCNQ1 sel pot: 123*; KCNQ2 pot confirm: 19*; Kir21 spec: -60; KCNQ2 W236L pot: inactive

Results for CC(C)CC(=O)Nc1ccc(C(=O)COC(=O)C2CCC2)cc1 ?
KCNQ2 block: inactive
